Records with an inconclusive call do not appear. A call without a number means that no potency is given here. Activity calls are given as the source filed them. Calls come from the whole dose curve.
target: Acetylcholinesterase (Homo sapiens) (UniProt P22303); experiment: Acetylcholinesterase (AChE) small molecule antagonists: colormetric cell-based qHTS assay (AID 1347395); details: SH-SY5Y cells AChE activity, colorimetric (Ellman); series mostly up to 115 µM; note: nearly all actives have a fitted effect of over 30% in size
Procedure, shortened: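 SH-SY5Y cells; cpd 30 min 37 C; + DTNB/acetylthiocholine, 90 min 37 C; colorimetric thiocholine read; qHTS.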
Potency is the fitted concentration of half-maximal effect.

Sequence of Acetylcholinesterase (Homo sapiens) (P22303 whole entry, looked up): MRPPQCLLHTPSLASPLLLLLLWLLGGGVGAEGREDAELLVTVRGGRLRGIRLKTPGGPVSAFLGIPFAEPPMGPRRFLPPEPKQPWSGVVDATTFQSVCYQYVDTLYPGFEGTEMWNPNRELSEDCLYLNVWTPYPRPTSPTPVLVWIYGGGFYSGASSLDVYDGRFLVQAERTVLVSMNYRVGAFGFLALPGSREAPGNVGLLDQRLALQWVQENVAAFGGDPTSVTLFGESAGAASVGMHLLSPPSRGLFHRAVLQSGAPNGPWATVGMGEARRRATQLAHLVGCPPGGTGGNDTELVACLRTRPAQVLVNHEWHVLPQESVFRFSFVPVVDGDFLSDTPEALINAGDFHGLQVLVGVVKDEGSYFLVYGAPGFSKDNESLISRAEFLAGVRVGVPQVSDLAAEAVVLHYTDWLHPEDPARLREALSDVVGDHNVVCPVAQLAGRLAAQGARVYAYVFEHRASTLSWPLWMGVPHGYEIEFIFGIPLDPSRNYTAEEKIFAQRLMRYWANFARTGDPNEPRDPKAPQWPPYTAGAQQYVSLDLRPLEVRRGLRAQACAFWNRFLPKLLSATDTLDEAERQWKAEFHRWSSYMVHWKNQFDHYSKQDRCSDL

| Structure (SMILES) | Potency | activity, negative = inhibition |
| --- | --- | --- |
| O=C(Nc1ccc(Oc2ccc(Cl)cc2)c(Cl)c1)c1cc(I)cc(I)c1O | inactive |  |
| CCC[C@@H]1C[C@@H](C(=O)N[C@@H]([C@H]2O[C@H](SC)[C@H](O)[C@@H](O)[C@H]2O)[C@@H](C)O)N(C)C1 | inactive |  |
| CO[Si](CCCS)(OC)OC | inactive |  |
| CCCCCOC(=O)c1ccc(O)cc1 | inactive |  |
| CC(=O)N(CC(=O)N(C)C)c1ccccc1 | inactive |  |
| COC(=O)c1cccc(Cl)c1 | inactive |  |
| CC(C)(C)c1nnc(NS(=O)(=O)c2ccc(N)cc2)s1 | inactive |  |
| CCN(CC)CCc1nc(-c2ccccc2)no1 | inactive |  |
| O=C(O)c1cccc(C(F)(F)F)c1 | inactive |  |
| C=CCOC(=O)COCCC(C)C | inactive |  |
| CCCCCCC1(C)CCC(=O)O1 (stereo not given) | inactive |  |
| COc1cccc(OC)c1C(=O)O | inactive |  |
| CCCCN1CCCC1C(=O)Nc1c(C)cc(C)cc1C (stereo not given) | inactive |  |
| C[N+](C)(CCOc1ccccc1)Cc1cccs1 | inactive |  |
| CCCCCCCCC1CCC(=O)O1 (stereo not given) | inactive |  |
| Sc1nc2ccccc2s1 | inactive |  |
| Cc1cccc2nccnc12 | inactive |  |
| O=CCCc1ccccc1 | inactive |  |
| CCCCCCCCCCCCCCN(C)C |  | 0.601% [at 23.6 µM] (inactive) |
| CC(C)=CCC/C(C)=C/C=N/O | inactive |  |

| Structure (SMILES) | Potency | activity, negative = inhibition |
| --- | --- | --- |
| CC(C)c1cccc(C(C)C)c1NC(=O)NS(=O)(=O)c1cc(C(C)(C)O)co1 | inactive |  |
| COc1ccc(NS(=O)(=O)c2ccc(N)cc2)nn1 | inactive |  |
| CC(=O)c1ccc2c(c1)N(CCCN1CCC(CCO)CC1)c1ccccc1S2 | 38.9 µM (active) |  |
| C=C1CC[C@H]2O[C@]2(C)CC[C@@H]2[C@@H]1CC2(C)C | inactive |  |
| OCCCCCCO | inactive |  |
| Nc1ccc(Cl)c([N+](=O)[O-])c1 | inactive |  |
| CN=C(NC#N)NCCSCc1csc(N=C(N)N)n1 | inactive |  |
| CCC(CC)C(C)CCOC(C)=O (stereo not given) | inactive |  |
| CCOC(=O)CC(=O)C(=O)OCC | inactive |  |
| Clc1ccc2nsnc2c1NC1=NCCN1 | inactive |  |
| CCOC(=O)N1CCC(Nc2ccc(Cl)cc2N)CC1 | inactive |  |
| CC(C)CCCC(C)CCO (stereo not given) | inactive |  |
| O=C1OC(OC(=O)c2cccnc2Nc2cccc(C(F)(F)F)c2)c2ccccc21 (stereo not given) | inactive |  |
| CC1=C(/C=C/C(C)=C/C=C/C(C)=C\C(=O)O)C(C)(C)CCC1 | inactive |  |
| O=C(O)COCC(=O)O | inactive |  |
| CC(C)Cn1cnc2c(N)nc3ccccc3c21 |  | -1.3% [at 23.6 µM] (inactive) |
| Cc1cc(N)c(S(=O)(=O)O)cc1Cl | inactive |  |
| COC(=O)c1ccccc1Cl | inactive |  |
| CCCC(=O)OC/C=C(\C)CCC=C(C)C | inactive |  |
| CCC(OCCCOC)OC(C)=O (stereo not given) | inactive |  |
